# HDAC3 inh: HDAC3 deacetylase inhibitors, primary screen, biochemical, fluorescence, cell-free homogeneous. 320,000 tested, 0.15% active. inhibition, % at 8.3 µM. Histone deacetylase 3 (Homo sapiens), O15379. AID 2718, 2010. recombinant HDAC3, fluorogenic peptide/trypsin coupled; in the data active = inhibition above about 26%, passing the limit was not always enough; inconclusive = no clear call, values can overlap the other calls
# DSG3 Ab inh: inhibitors of pemphigus antibody binding to DSG3, primary screen, biochemical, bead-based, flow cytometry, scFv-GFP | Desmoglein-3 (Homo sapiens), P32926 | DSG3-coupled beads, scFv-anti-DSG3-GFP binding; stronger effect = lower value | binding (percent of control), % at 10 µM | 310,000 tested, 0.48% active;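 active = binding more than 3 SD below its plate's average and above zero; inconclusive = below that plate limit but binding exactly zero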;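 note: hits lower antibody fragment binding to DSG3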
# PKD1 kinase inh: inhibitors of human PKD1 kinase, biochemical, fluorescence polarization. 200,000 tested, 0.056% active. PKD1 kinase fluorescence polarization assay. inhibition, % (concentration not given with the values). Serine/threonine-protein kinase D1 (Homo sapiens), Q15139. AID 797, 2007
# LANA-H2B inh: blockers of LANA interaction with H2A/H2B – biochemical, FP readout, HTS, primary screen; cell-free LANA-H2A/H2B peptide, fluorescence polarization; inhibition, % (no concentration beside the values); 320,000 tested, 0.6% active; AID 2629, 2010; in the data active = inhibition mostly above about 10%, no sharp cut-off; inactive = mostly below about 6.7%
# VLA-4 inh: inhibition in human VLA-4 binding assay, primary screen, VLA-4 allosteric modulator project, MLPCN library, flow cytometry, VLA-4 expressing cells; ligand binding flow cytometry; inhibition, % (about 7 µM as worked out from the volumes in the protocol); 330,000 tested, 0.2% active; Integrin alpha-4 (Homo sapiens), P13612
# GRK2 inh: compounds blocking aptamer binding on GRK2 – biochemical, human GRK2, bead flow cytometry, HTS, primary screen; inhibition of aptamer binding, % at 10 µM; FAM-aptamer displacement from GRK2; 330,000 tested, 0.59% active; Beta-adrenergic receptor kinase 1 (Homo sapiens), P25098;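 active = inhibition of aptamer binding above 40%, roughly 3 SD of noise, on plates passing a quality check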;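 note: median bead fluorescence of bound FAM aptamer so fluorescent compounds give negative values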
# Target sequence (P25098 whole entry, looked up): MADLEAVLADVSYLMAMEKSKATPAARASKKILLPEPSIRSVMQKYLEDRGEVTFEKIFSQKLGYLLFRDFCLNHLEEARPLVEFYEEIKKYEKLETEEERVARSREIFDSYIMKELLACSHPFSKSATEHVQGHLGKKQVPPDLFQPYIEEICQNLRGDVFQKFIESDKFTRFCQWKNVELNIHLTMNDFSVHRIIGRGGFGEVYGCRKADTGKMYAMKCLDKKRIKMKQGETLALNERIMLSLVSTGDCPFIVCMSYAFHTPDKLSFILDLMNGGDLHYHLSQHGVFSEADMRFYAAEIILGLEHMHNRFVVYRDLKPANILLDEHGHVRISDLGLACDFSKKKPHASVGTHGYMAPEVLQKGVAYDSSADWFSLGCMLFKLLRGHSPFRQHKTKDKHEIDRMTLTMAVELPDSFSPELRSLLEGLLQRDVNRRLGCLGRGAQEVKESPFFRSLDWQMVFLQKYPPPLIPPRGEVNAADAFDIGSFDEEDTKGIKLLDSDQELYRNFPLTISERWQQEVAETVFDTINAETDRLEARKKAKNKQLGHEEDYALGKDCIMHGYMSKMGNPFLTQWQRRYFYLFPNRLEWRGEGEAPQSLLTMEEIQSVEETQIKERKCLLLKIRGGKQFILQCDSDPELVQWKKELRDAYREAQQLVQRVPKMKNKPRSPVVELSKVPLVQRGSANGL
# VLA-4 allo CP: retest of VLA-4 allosteric modulators, confirmation, cell-based, cherry-picked plates, U937, HUTS-21 LIBS antibody; U937 cells, HUTS-21 LIBS mAb binding, flow cytometry; LDV ligand present at threefold Kd; shares compounds with VLA-4 inh; inhibition, % at 6.7 µM; 1,300 tested, 2% active; in the data active = inhibition above about 40%;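 note: 0% = ligand without compound and 100% = no ligand background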
# Starred values were filed as active, the others as inactive; i = inactive; ? = inconclusive; / = no result shown. Hits are enriched below; roughly 1.8% of the tested compounds scored in any of these assays. Cut-off read from the data, not from the text of the source, unless noted: active = inhibition above about 50%; inactive = the rest.
SMILES,HDAC3 inh,DSG3 Ab inh,PKD1 kinase inh,LANA-H2B inh,VLA-4 inh,GRK2 inh,VLA-4 allo CP
Cc1cc(C)n(/C(=C\N(C)C)C(=O)c2cccc([N+](=O)[O-])c2)n1,7,98,/,0,42,0,-18
CC1=Nc2ccccc2N=C(NC(=O)/C=C/C(=O)O)C1c1ccccc1 (stereo unspecified),-1,101,/,0,0,0,/
CCCCc1ccc(NC(=S)NCCc2ccc(F)cc2)cc1,3,74,4,0,41,0,-4
O=C(NCCc1ccccc1)C1CCN(C(=O)Nc2ccccc2)CC1,-2,107,/,6,0,1,/
Cc1c(NC(=O)c2ccc(Cl)c(S(=O)(=O)N3CCOCC3)c2)c(=O)n(-c2ccccc2)n1C,0,108,-5,5,6,0,2
O=C(Nc1ccc(Cl)c(Cl)c1)OCc1cncs1,-6,127,3,1,4,0,-3
CCOc1cc(C(=O)N/N=C/C(Br)=C/c2ccccc2)cc(OCC)c1OCC,0,95,-4,-3,51*,0,18
Cc1cc2nc3c(c(=O)n2[nH]1)CCCC3,0,107,0,1,91*,0,2
Cc1cc(C)cc(N(CC(=O)Nc2cc(C)ccc2C)S(=O)(=O)c2c(C)[nH]c(=O)[nH]c2=O)c1,/,101,/,/,5,0,2
CC(=O)c1c(C)[nH]c(C(=O)CSc2nnc(C3CCCCC3)n2N)c1C,16,/,-2,0,52*,1,4
Cc1cccn2c(=S)[nH]nc12,/,112,/,/,/,/,/
COc1cccc2cc(C(C)N(CCCN3CCOCC3)C(=S)Nc3cc(C)cc(C)c3)oc12 (stereo unspecified),-4,104,3,5,-4,2,/
O=[N+]([O-])c1ccc(NN=C(C2CC2)C2CC2)c([N+](=O)[O-])c1,/,107,/,/,/,/,/
CCOCCCNC(=O)c1ccc2c(c1)ncn2-c1ccccc1OC,0,113,/,1,8,2,/
CCC(C)NC(=O)c1ccccc1NC(=O)COc1ccc(OC)cc1 (stereo unspecified),/,88,-1,/,/,/,6
Cc1ccc(C(=O)CC2(O)C(=O)Nc3ccccc32)s1 (stereo unspecified),2,97,-5,1,58*,2,6
Cc1c(NC(=O)C2CC=CCC2C(=O)O)c(=O)n(-c2ccccc2)n1C (stereo unspecified),-3,99,-5,5,4,17,-11
CCOC(=O)COc1ccccc1/C=C\[N+](=O)[O-],-2,92,-5,i,50*,0,43*
COc1ccc(C(=O)NC(=C(Cl)Cl)S(=O)(=O)c2ccc(C)cc2)cc1,-1,110,/,-3,5,3,/
CCO[C@@H]1OC(C(=O)Nc2ccccc2)=C[C@H](C)[C@H]1CCCO,-2,96,/,3,-6,1,5
Cc1cccc(C)c1NC(=O)Cn1cc(C=O)c2ccccc21,-9,99,/,-2,5,0,8
Cc1cc(=O)n2nc(N3CCCC(C(=O)NC4CCCCC4C)C3)sc2n1 (stereo unspecified),-8,104,/,5,3,3,/
CCOC(=O)C1=C(O)/C(=C/c2ccc(-c3ccccc3C(=O)O)o2)SC1=Nc1ccc(OC)cc1,/,102,-4,/,/,/,/
CC(C)c1ccc(C2(C)NC(=O)N(CC(=O)NC3CCCC(C)C3C)C2=O)cc1 (stereo unspecified),18,102,/,1,52*,3,0
CCn1cc(CCCC(=O)NCc2cccc(OC)c2)c2ccccc21,-7,103,/,-3,11,0,/
COc1ccc2c(CC(=O)O)cc(=O)oc2c1,-19,95,/,0,0,1,/

# Assay outcomes: PubChem BioAssay, several laboratories
